In the supplement of paper PMC10681739:
The full ranking holds about 2,700 sequences; the median of “arbitrary fluorescence units” is about 4,100, and the highest 2% start at about 54,000. This excerpt belongs to a sample that is enriched for the highest values.

Target: T1, ETS1 (UniProt P14921)
T1 sequence: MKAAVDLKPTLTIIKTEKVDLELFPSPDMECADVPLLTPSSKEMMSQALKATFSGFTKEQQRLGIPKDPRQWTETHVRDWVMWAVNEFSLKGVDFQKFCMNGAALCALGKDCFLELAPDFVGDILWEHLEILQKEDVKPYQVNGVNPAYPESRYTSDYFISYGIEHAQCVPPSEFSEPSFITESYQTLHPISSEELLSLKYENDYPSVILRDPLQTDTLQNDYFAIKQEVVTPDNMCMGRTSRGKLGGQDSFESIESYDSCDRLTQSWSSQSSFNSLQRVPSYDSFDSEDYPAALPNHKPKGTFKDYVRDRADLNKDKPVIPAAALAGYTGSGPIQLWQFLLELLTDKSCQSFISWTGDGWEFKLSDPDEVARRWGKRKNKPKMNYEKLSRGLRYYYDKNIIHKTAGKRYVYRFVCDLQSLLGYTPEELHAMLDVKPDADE
Assay: ETS1 binding intensity (PBM fluorescence) (arbitrary fluorescence units); higher = stronger binding
Conditions: ETS1 concentration 10 nM
Protocol: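 gcPBM on wild-type 36-bp genomic probes with two neighbouring ETS1 sites (4-24 bp apart). Recombinant human ETS1 (10 nM) was detected with anti-ETS1 antibody fluorescence. Values are medians over 3 replicate spots. The probes sit in constant array flanks that are not printed.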

Q: How did the ETS1 binding intensity turn out when ACGTCACTTCCGGCGCCGGGGCTCACTTCCTGGTGC was run?
A: 87500

Q: Which ETS1 binding intensity does the source give for CTTCCCTGGTAACATCCGGCATCCTGGGGCTGCCAA here?
A: 18800

Q: With GGCCGCTTCCGAGCGCCGCCAACCGCTTCCGGGTTC as the sequence, how does the ETS1 binding intensity read?
A: 5250

Q: How did the ETS1 binding intensity turn out when GGCTTCAGGATGCATTGACAATTAAAGGAAGTCAGA was run?
A: 275

Q: ACCAGGGCTGCTTCCTCACATTTCCGGTCCTGAAAA was tested. Which ETS1 binding intensity did it give?
A: 27700

Q: For CAACTTGTCGGAGCGGAACTTCCGGCGTCCTCCCTG, which ETS1 binding intensity is on record?
A: 22800

Q: With GGGCACTTCCGGGGCCGGCGCCCAGAGTTCCGGGAG as the sequence, how does the ETS1 binding intensity read?
A: 46800

Q: ACAGCATCCGGAGCGCCGACGCGGGACCGGAAGTGA was tested. Which ETS1 binding intensity did it give?
A: 26000

Q: How did the ETS1 binding intensity turn out when CTTCCACATCTTCCTGCAGAGCATCCTGTCTGTGCA was run?
A: 4230

Q: How did the ETS1 binding intensity turn out when ATGCAGAAAGTGGGAAGTGAGGAAATGAGGGCAGCG was run?
A: 232

Q: How did the ETS1 binding intensity turn out when AGACTTCCGTTCTGGCTCTCACTCTAGTTTCCTGGT was run?
A: 67500

Q: For GAGACGGGACTTCCGGCTCCCGGGGAAGTCCCGCCC, which ETS1 binding intensity is on record?
A: 53500

Q: With CGGGAGCAGCGGAAGTCATTAACATCCGCGGTTGTG as the sequence, how does the ETS1 binding intensity read?
A: 12500

Q: With CCCAGCGAGAGGTTTCCTCTTCCGGCACCTGACCCC as the sequence, how does the ETS1 binding intensity read?
A: 4930

Q: For ACCCCCTGGCGGATGCTGTGTGTTTCCTGTGCTTAG, which ETS1 binding intensity is on record?
A: 3420

Q: With TGCCACCACACCAGGATGCTTCCGTCTTTGAAGGCA as the sequence, how does the ETS1 binding intensity read?
A: 1030

Q: Which ETS1 binding intensity does the source give for GAGGCGCTTCCTCAGTTGGACTCCACTTCCTCTCCG here?
A: 4590

Q: TGCCAAGTTACACTTCCTGTTTCCTCTCTGTGTGCC was tested. Which ETS1 binding intensity did it give?
A: 31700

Q: Which ETS1 binding intensity does the source give for TTCCTCTCCTTTCCGCGAGACCTTCCGCGGTTATCC here?
A: 178

Q: Which ETS1 binding intensity does the source give for GCACCGGAAGTGACCGCCTCGCGGCTGCTTCCTCTC here?
A: 57700

Q: For CCCGGTAGCCGCCGGAAAACTTCCGCCGAGACCGGA, which ETS1 binding intensity is on record?
A: 4420

Q: With CTCTAGGTCTAACATCCCTCGGAAGTTCGTGCAGCG as the sequence, how does the ETS1 binding intensity read?
A: 175

Q: Which ETS1 binding intensity does the source give for TTCATTTCCGGCGGCGGAGGCGGCAGTTTCCTAAGC here?
A: 73000

Q: For CTTCGCCTTCCGCTGTGAATAATAGCTTCCTGAGGC, which ETS1 binding intensity is on record?
A: 10100

Q: For CTTAGTTTCCTCTGGCGATGCTAAAGAGGAAGTTAC, which ETS1 binding intensity is on record?
A: 2440

Q: Which ETS1 binding intensity does the source give for CGCCCCTGGGGCTTCCGCGGCGGAAGCCTAGCGTCC here?
A: 824

Q: TGACAAGAGCCGGAACCGTCACTTCCGGCGGCGCGG was tested. Which ETS1 binding intensity did it give?
A: 24700

Q: Which ETS1 binding intensity does the source give for CAATTGAGGAAACAGGACCAAAGACAGGAAATGGCT here?
A: 2860

Q: Which ETS1 binding intensity does the source give for AGCATTCCACTTCCTGTCTTGATTCCTGTATTAGAG here?
A: 62700

Q: For GCCGGAGACTAGCTTCCGCTTCCGGTGTGAGCGGCC, which ETS1 binding intensity is on record?
A: 26200

Q: With CCATTCATTTCCTGCCTCCCCGAGTTCCGGCTGCGG as the sequence, how does the ETS1 binding intensity read?
A: 35800

Q: GCTTGGCAGTCAGGAAGGACTTCCTGTTTCTGCTTC was tested. Which ETS1 binding intensity did it give?
A: 14400

Q: GTCACTTCCGGCAGCCGGAGGCAGCAGAGGAAGCCG was tested. Which ETS1 binding intensity did it give?
A: 71500

Q: With CCCCACATCCGGTGCGGCGACGCCACTTCCGCCCAC as the sequence, how does the ETS1 binding intensity read?
A: 78100

Q: How did the ETS1 binding intensity turn out when TGGGGTTTCCTGGGGTGTTCTGTCTACATCCTGAGA was run?
A: 5150

Q: How did the ETS1 binding intensity turn out when GGAAAGACGGCAGGAAATGGGGAAGTGGGAGGGAGA was run?
A: 6220

Q: For GAGGCGGGACTTCCTACAGCACTTCCGGCCAGAGCC, which ETS1 binding intensity is on record?
A: 26500

Q: Which ETS1 binding intensity does the source give for CTGTCACACAGGAAGACCACACAGGAAGACCAGGTG here?
A: 1320

Q: How did the ETS1 binding intensity turn out when CAGGCCGGAAGTACGTGAGAGGAGACTTCCGGCCAC was run?
A: 31200

Q: Which ETS1 binding intensity does the source give for AGATCGCTGGCTTCCTGTGTTTTTCCTGGACTCAGG here?
A: 14800

Q: Which ETS1 binding intensity does the source give for GCGCCGGAAGCAGAGACGCGTTTCGGGAGGAAGGTG here?
A: 3580

Q: AACCACTTCCGGTGAGTAGCTTCTACTTCCGGAGAC was tested. Which ETS1 binding intensity did it give?
A: 135000

Q: With TGGCGGAGGCGCCGGAAGTTTTCCGGCTTTCTGCTG as the sequence, how does the ETS1 binding intensity read?
A: 4500

Q: With TGCAAAGCATCCTGGGTGCCAGGCTTCCTGGGGCTT as the sequence, how does the ETS1 binding intensity read?
A: 1890

Q: Which ETS1 binding intensity does the source give for GCGCCTGATTCACTTCCCTCTTCCGCTCTGAGGCGT here?
A: 4680

Q: CGCTGAACTTCCCGAGCTCGGGGTGGGATGTGGCCG was tested. Which ETS1 binding intensity did it give?
A: 734

Q: AGAATGAGCTGCAGGAAGGCGGAAGCACTAGCGTGC was tested. Which ETS1 binding intensity did it give?
A: 421

Q: Which ETS1 binding intensity does the source give for CGTCCTGACTTCCGGGGCGGGACGGAAGAGCGGGCG here?
A: 25800

Q: How did the ETS1 binding intensity turn out when CTCTTGGCAACATCCGGTCACATCCCCTCCGCTATT was run?
A: 60900

Q: TCCACTTCCGGGTCCGGGACACCGCCCGGATCTTGC was tested. Which ETS1 binding intensity did it give?
A: 64200

Q: For GGGTCTTCCGGCCCTCTCGAAAATCATTTCCGGCAT, which ETS1 binding intensity is on record?
A: 22500

Q: How did the ETS1 binding intensity turn out when GGGGACCGGAAGCCAGCGGCAACAACTTCCGGCGGG was run?
A: 23100

Q: TGAGGCGGTTTCCTCGGCGCCTTTTCCGGCAGCGGC was tested. Which ETS1 binding intensity did it give?
A: 1360

Q: AAGACTTCTACTTCCGGAGACTTCCTCATGCCATGC was tested. Which ETS1 binding intensity did it give?
A: 33400

Q: TCCTGCCTCAGGATGCCGGGGGAGGAAGAGGAGCGG was tested. Which ETS1 binding intensity did it give?
A: 258

Q: GACCGCAGGAAGGGACGCGGCCGCACTTCCGGCGAC was tested. Which ETS1 binding intensity did it give?
A: 8620

Q: How did the ETS1 binding intensity turn out when ATTTTCGGTCTTCCGGTCAGCCGGAACCACTCACAC was run?
A: 29800

Q: TTCACCCCACCACTTCCTCATCCTGATCTCAGCTCA was tested. Which ETS1 binding intensity did it give?
A: 2880

Q: Which ETS1 binding intensity does the source give for CAACGGCAGCTTCCTGCGGCGCCGGAAACGCTTCAA here?
A: 12100

Q: CCGGGAGCTCCGGATGCAGACAGGAAGTGGGCAGGG was tested. Which ETS1 binding intensity did it give?
A: 9950

Q: For TGCGCATTTCCGCTCCTTGCCGGTTTTCCGGACCTC, which ETS1 binding intensity is on record?
A: 36000

Q: With TCCTCCTCACTTCCGCCGGAGCGGAAACGGTGAGGA as the sequence, how does the ETS1 binding intensity read?
A: 31200

Q: GCTCCGCCCCCGGAAGCCTCACTTCCGGGCGCGAGC was tested. Which ETS1 binding intensity did it give?
A: 25300

Q: How did the ETS1 binding intensity turn out when AGAAACGGAAAGAAAGTGACCCCTCCCTTCCTTTCA was run?
A: 175

Q: With AGCACTTCCTGTTTGATCTCTATGATCCATCCTGTT as the sequence, how does the ETS1 binding intensity read?
A: 106000

Q: For ACAACTTCCGGCTGTAAAGATGGCGGCTTCCTAGTG, which ETS1 binding intensity is on record?
A: 96400

Q: For AGCACTTCCTCAATTTCTGGCTCTACAGGATATTTC, which ETS1 binding intensity is on record?
A: 16100

Q: Which ETS1 binding intensity does the source give for TGGTAACAGGCATTTCCGGTTTCCGGCCGGCTCCCT here?
A: 61800

Q: How did the ETS1 binding intensity turn out when TGTTATTGGACAACTTCCAGGAAAACATCCTCAAGA was run?
A: 273

Q: For GGCAAAAACCCACATCCTCTTCCGCTGGCTCCACCT, which ETS1 binding intensity is on record?
A: 8480

Q: GCACCCGGAAGCCGCTTGCGGGCTCCCGGAAGCGGC was tested. Which ETS1 binding intensity did it give?
A: 8720

Q: For GCTGCAACTTCCGGTGCGCTAGCCGGAAACGCGGGT, which ETS1 binding intensity is on record?
A: 78200

Q: Which ETS1 binding intensity does the source give for GACAGGAAGGCTACAGGCTGCCTGTGGCTTCCGTGT here?
A: 386

Q: How did the ETS1 binding intensity turn out when CAAACACATCCTGTTTGCACTTGACTTCCTGTTTTG was run?
A: 37400

Q: Which ETS1 binding intensity does the source give for TGTTTACTTCCGGCTTTTCGCCTAATTCCGGCGGCC here?
A: 55000

Q: GTCACTTCCGGCGCCCGCCTACACGCACTTCCGTTC was tested. Which ETS1 binding intensity did it give?
A: 88200

Q: For CGGCGTCAGCGGAACGGGCGGCTTCCGGCCGCGGCG, which ETS1 binding intensity is on record?
A: 8120

Q: How did the ETS1 binding intensity turn out when CCCACTTCCGGCAACAAGATAGAGCACTTCCGTCAA was run?
A: 77600

Q: How did the ETS1 binding intensity turn out when GCCGCGGCGGAAGAGGCTCGGGGAGGAAGTTATTTG was run?
A: 1880

Q: With CGGCCCTTCCATTTCCTGCCTTCCTGCCTGCATTTG as the sequence, how does the ETS1 binding intensity read?
A: 24200
